Only some compounds are listed: those with a hit (about 27% of all), similar ones and a draw of the others.
CYP2C19 inh – inhibitors of human CYP2C19. CYP2C19 Supersomes, luciferin-H EGE luminescence, 30 min. actives 21% (n = 96,000). P33261. inhibition, % at 5 µM;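 active means CYP2C19 inhibition above a set limit at 5 µM in the primary screen, cut at about 50% in these data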;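 further: plate controls were negative control wells for no effect and 2.5 mM tranylcypromine positive control for full effect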
CYP2C9 act – increases human cytochrome P450 2C9 activity; recombinant CYP2C9, luciferin-H conversion, luminescence; stronger effect = higher value; factor 1 = untreated enzyme, 0 = blocked; actives 1.4% (n = 96,000); AID 1024; activation factor at 5 µM;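 active means activation factor of 2 or more for CYP2C9 at a 5 µM dose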;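 further: 0 = sulfaphenazole-blocked wells and 1 = vehicle-only wells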
Target sequence (P11712 whole entry, looked up): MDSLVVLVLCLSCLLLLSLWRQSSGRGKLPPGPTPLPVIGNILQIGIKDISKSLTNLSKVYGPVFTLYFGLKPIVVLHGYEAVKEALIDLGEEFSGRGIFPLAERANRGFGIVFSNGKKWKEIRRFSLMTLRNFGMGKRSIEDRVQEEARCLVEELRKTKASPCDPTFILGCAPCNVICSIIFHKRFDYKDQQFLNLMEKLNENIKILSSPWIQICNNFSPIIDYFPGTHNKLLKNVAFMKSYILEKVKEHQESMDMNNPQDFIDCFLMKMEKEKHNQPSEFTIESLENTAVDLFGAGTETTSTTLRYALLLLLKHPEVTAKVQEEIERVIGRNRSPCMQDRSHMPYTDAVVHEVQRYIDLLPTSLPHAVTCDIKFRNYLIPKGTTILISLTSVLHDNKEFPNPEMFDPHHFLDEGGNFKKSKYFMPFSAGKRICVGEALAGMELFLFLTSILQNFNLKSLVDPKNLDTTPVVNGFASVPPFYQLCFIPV
CYP2C9 inh – blocks human cytochrome P450 2C9; P11712; CYP2C9 Supersomes, luciferin-H conversion, luminescence; inhibition, % at 5 µM; actives 20% (n = 96,000);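 active means blocking of liver enzyme CYP2C9 beyond about 50% at 5 µM, limit read from the data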
CYP2C19 act – cytochrome P450 2C19 (human) activation | P33261 | recombinant CYP2C19, luciferin-H EGE luminescence; stronger effect = higher value; 0 = fully inhibited enzyme, 1 = untreated enzyme | activation factor at 5 µM | 96,000 tested, under 10 active;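 active means activation factor of at least 2 at 5 µM in the primary screen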;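 further: 0 = wells with 2.5 mM tranylcypromine and 1 = vehicle-only wells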
sEH inhibitor – blocks human soluble epoxide hydrolase activity; P34913; recombinant human sEH enzymatic activity assay; inhibition, % at 2 µM; actives 0.34% (n = 91,000); AID 707; in the data active means inhibition above about 80%
sEH act – activators of human soluble epoxide hydrolase; P34913; purified human sEH enzymatic activity, activator screen; activation, % at 2 µM; actives 0.04% (n = 91,000); AID 717; in the data active means activation above about 37%
* hit, by the source's call; / = not tested or not shown.

SMILES | CYP2C19 inh | CYP2C9 act | CYP2C9 inh | CYP2C19 act | sEH inhibitor | sEH act
COc1ccc(OC)c(NC(=O)CN(c2ccc(C)cc2)S(=O)(=O)c2c(C)noc2C)c1 | 19.5 | 0.8 | 18.6 | 0.8 | -6.2 | 9.3
CN1CCN(S(=O)(=O)c2ccc(NC(=O)c3ccc(Br)s3)cc2)CC1 | 51.8* | 0.4 | 59.4* | 0.5 | 54.4 | -54.7
O=S(=O)(Cc1ccccc1)N1CCN(Cc2ccccc2)CC1 | 52.6* | 1.7 | -69.8 | 0.5 | 5.0 | -5.1
CCN(CC)c1ccc(NC(=O)c2cnn(CC)c2)cc1 | 6.7 | 1.1 | -10.8 | 0.9 | -2.4 | 6.0
Cc1[nH]c(=O)c(C#N)c(C)c1Br | -5.0 | 1.1 | -11.5 | 1.1 | / | /
CCOC(=O)c1cnc(SC)nc1Oc1cccc(NC(=O)c2ccc(C)cc2)c1 | 3.1 | 0.6 | 39.5 | 1 | 3.8 | -3.3
COc1cccc(CNCCSc2nnnn2C)c1OC | 77.2* | 1 | -3.2 | 0.2 | -13.9 | 10.7
c1ccc2c(c1)OCC(c1csc3ncnc(N4CCCC4)c13)O2 (stereo unspecified) | 99.3* | 0.1 | 93.9* | 0 | -1.8 | 2.8
COc1ccc(NCc2nnc(SCC(=O)N3CCCc4ccccc43)o2)cc1 | 39.9 | 0.4 | 59.9* | 0.6 | -5.0 | 3.0
O=S(=O)(NCc1ccc2c(c1)OCO2)c1ccc2c(c1)oc1ccccc12 | -1.2 | 0.8 | 22.8 | 1 | 6.4 | -4.0
N#C/C=C(/N)N1CCN(c2ccc(Cl)c(Cl)c2)CC1 | 32.9 | 0.7 | 28.2 | 0.7 | 16.4 | -14.9
c1ccc(-c2nc(CSc3nnnn3-c3ccccc3)cs2)cc1 | 97.1* | 0.5 | 50.5* | 0 | -13.1 | 12.7
COc1ccc(CNC(=O)C(c2ccncc2)N(C(=O)Cc2cccs2)c2ccccc2C)cc1 (stereo unspecified) | 54.3* | 0.7 | 28.2 | 0.5 | -8.7 | 11.3
CCOC(=O)C(C)Oc1ccc2c(CC)cc(=O)oc2c1C (stereo unspecified) | 35.4 | 0.4 | 60.3* | 0.6 | -7.0 | 7.5
CCCN1C2=C(C(=O)CC(C)(C)C2)C(c2ccc(F)cc2)C2=C1c1ccccc1C2=O (stereo unspecified) | -14.2 | 0.3 | 74.6* | 1.1 | -3.9 | 5.9
CCOC(=O)c1c(-c2cccs2)csc1NC(=O)CNCCN1CCOCC1 | 27.7 | 0.3 | 67.6* | 0.7 | 8.2 | -6.2
N#Cc1ccc(Cl)cc1NC(=O)COC(=O)c1ccc(S(=O)(=O)N2CCCC2)cc1 | -2.9 | 1 | 0.3 | 1 | 13.7 | -12.5
NS(=O)(=O)c1ccc(NCc2ccccc2OCc2ccccc2F)cc1 | 39.5 | 0.2 | 75.3* | 0.6 | 5.4 | -3.7
CCCn1c(SCC(=O)N2CCc3ccccc32)nnc1-c1ccco1 | 49.0 | 0.8 | 18.8 | 0.5 | -6.5 | 4.0
COc1ccc(NC(=O)c2ccccc2NC(=O)NC2CCCCC2)cc1 | 20.8 | 0.8 | 21.3 | 0.8 | 15.3 | -12.3
COC(=O)Cc1cn(-c2ncc(C(F)(F)F)cc2Cl)c2ccccc12 | 74.1* | 0.3 | 70.6* | 0.3 | -14.3 | 11.1
CCN(CC(=O)Nc1c(C(=O)OC)[nH]c2ccc(Cl)cc12)c1ccc2c(c1)OCO2 | 88.0* | 0 | 96.9* | 0.1 | 2.9 | -3.9
Cn1c(=O)n(C)c2cc([N+](=O)[O-])c(N3CCN(C(=O)c4ccc(Cl)cc4)CC3)cc21 | 2.4 | 0.7 | 27.3 | 1 | / | /
COc1ccc(S(=O)(=O)n2c(CCN3CCOCC3)nc3ccccc32)cc1 | 12.8 | 1.7 | -67.2 | 0.9 | / | /
N#CC1=C(Nc2ccccc2)SC=C(c2ccc(F)cc2)N=C1N1CCOCC1 | -2.0 | 0.9 | 10.9 | 1 | 6.1 | -6.4
SMILES | CYP2C19 inh | CYP2C9 act | CYP2C9 inh | CYP2C19 act | sEH inhibitor | sEH act
COC(=O)c1cccnc1-n1c(=O)c2cccnc2n(Cc2ccc(Cl)cc2)c1=O | 58.7* | 0.7 | 29.6 | 0.4 | 0.1 | -1.0
CC(C)c1nc(N2CCOCC2)c(C#N)c2c1CCCC2 | 80.3* | 0.6 | 41.5 | 0.2 | / | /
O=C(NCc1ccco1)C1CC(=O)N(c2ccc(O)cc2)C1 (stereo unspecified) | -4.9 | 2.5* | -146.6 | 1 | 10.6 | -10.6
COc1ccc(S(=O)(=O)N(C)CC(=O)Nc2ccccc2OC)cc1 | 73.1* | 1.2 | -15.2 | 0.3 | -5.5 | 4.2
CCOC(=O)C1=C(C)NC(SCc2cc(=O)[nH][nH]2)=C(C#N)C1c1cccs1 (stereo unspecified) | 90.3* | 0.2 | 78.7* | 0.1 | 20.2 | -18.1
O=C(NCCCc1ccccc1)c1ccc(Br)o1 | 95.5* | 0.5 | 50.8* | 0 | 44.6 | -42.6
Cc1ccnc(NC(=O)C2CCN(S(=O)(=O)c3cccc4nsnc34)CC2)c1 | 20.3 | 0.9 | 14.0 | 0.8 | -3.9 | 1.5
Cc1ccc(-c2nn(-c3ccccc3)cc2/C=N/NC(=O)CSc2nnc(C)n2-c2ccccc2)cc1 | 20.7 | 0.4 | 55.9* | 0.8 | 7.7 | -5.2
O=C(c1cnc2n(c1=O)CCS2)N1CCN(c2ccc(Cl)c(Cl)c2)CC1 | 17.4 | 0.9 | 8.5 | 0.8 | -4.6 | 3.6
COc1cc(/C=N/NC(=O)c2cccc([N+](=O)[O-])c2)ccc1OCc1ccccc1 | / | / | / | / | 18.1 | -20.1
CCN(CC)C(=O)C1=C(C)NC(=O)NC1c1c(F)cccc1Cl (stereo unspecified) | -0.3 | 1 | -4.9 | 1 | -4.1 | 6.6
Cc1ccc2c(CSc3nnc(C4CC4)n3N)cc(=O)oc2c1C | 44.5 | 1 | 0.3 | 0.6 | 8.6 | -8.1
C=CCOC(=O)C1=C(C)Nc2nnnn2C1c1cccs1 (stereo unspecified) | 44.6 | 0.7 | 28.4 | 0.6 | 3.7 | -5.1
COc1ccc(OC(C)C(=O)N2CCOCC2)cc1 (stereo unspecified) | 15.3 | 1 | -2.7 | 0.8 | 2.1 | 0.6
Cc1nc2nc(-c3ccccc3)cn2nc1C | 52.3* | 0.8 | 23.9 | 0.5 | / | /
COc1ccc(NC(=O)CN2CCN(c3ccccc3Cl)CC2)cc1 | / | / | / | / | 9.7 | -7.7
Cc1ccc(OCC(=O)Nc2ccc(N(C)C)cc2)cc1 | 87.3* | 0.9 | 11.8 | 0.1 | 5.1 | -5.2
CCOc1ccc(OCC)c(S(=O)(=O)NCc2ccccn2)c1 | 43.4 | 0.9 | 14.1 | 0.6 | -22.4 | 22.1
CCOC(=O)C1CCN(CC(=O)Nc2c(C(=O)OC)[nH]c3ccc(Cl)cc23)CC1 | 72.8* | 0.5 | 45.4 | 0.3 | 1.7 | -1.6
Cc1cccc(NC(=O)CN2C(=O)COc3ccc(Cl)cc32)c1C | 88.4* | 0.7 | 32.2 | 0.1 | 17.4 | -18.1
CCOC(=O)C1C(C#N)=C(N)OC(C)=C1c1ccncc1 (stereo unspecified) | 79.9* | 0.1 | 89.9* | 0.2 | -6.0 | 9.1
COc1ccccc1C1C(C(=O)NCc2ccccc2)=C(C)Nc2ncnn21 (stereo unspecified) | 12.8 | 0.9 | 9.4 | 0.9 | / | /
Cc1cc(N2CCCCC2)nc2ccc(NC(=O)c3ccc(Br)o3)cc12 | 94.1* | 0.2 | 81.4* | 0.1 | -6.9 | 2.4
Cc1noc(/C=C/N(C)C)c1S(=O)(=O)N(C)CC(=O)N1CCc2ccccc21 | 4.5 | 0.6 | 39.1 | 1 | -15.8 | 13.1

Compound activity (PubChem BioAssay)
